Assay results as given in PubChem BioAssay AID1159580 (chemical genetic matrix, 2015).
About 2,000 (36%) of roughly 5,500 compounds were called active. About 18% were inconclusive and are not listed. Rule as the data show it: active = normalized growth mostly below about 0.91 (no sharp cut-off); inconclusive = no clear call, values can overlap the other calls; inactive = mostly above about 0.92. The list shows a part of the results.

Test: chemical genetic growth profiling, strain panel (AID 1159580);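 also: tested at 20 µM; growth read once vehicle control cultures reached saturation at 30 °C; 1 = growth at the plate median or of vehicle wells; lower values mean less growth of the strain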
Settings: growth OD

Measured: normalized growth

COc1ccc2c(c1)CCC1C2CC[C@@]2(C)C1CC[C@@H]2O (some centres not stated)
inactive: S. cerevisiae deletion strains, locus YKL068W, hits give low values 0.944 | S. cerevisiae deletion strains, locus YKR026C, strain gcn3, hits give low values 0.969 | S. cerevisiae deletion strains, locus YKR091W, strain srl3, hits give low values 0.968 | S. cerevisiae deletion strains, locus YLL041C, strain sdh2, hits give low values 0.973 | S. cerevisiae deletion strains, locus YLR102C, strain apc9, hits give low values 0.951 | S. cerevisiae deletion strains, locus YLR370C, strain arc18, hits give low values 0.959 | S. cerevisiae deletion strains, locus YLR371W, strain rom2, hits give low values 0.925 | S. cerevisiae deletion strains, locus YLR384C, strain iki3, hits give low values 1.02 | S. cerevisiae deletion strains, locus YML016C, strain PPZ1, hits give low values 0.977 | S. cerevisiae deletion strains, locus YML124C, strain tub3, hits give low values 0.934 | S. cerevisiae deletion strains, locus YMR125W, strain sto1, hits give low values 0.938 | S. cerevisiae deletion strains, locus YMR129W, hits give low values 0.961 | S. cerevisiae deletion strains, locus YMR231W, strain pep5, hits give low values 0.963 | S. cerevisiae deletion strains, locus YNL183C, strain NPR1, hits give low values 0.838 | S. cerevisiae deletion strains, locus YNL209W, strain ssb2, hits give low values 0.934 | S. cerevisiae deletion strains, locus YNL248C, strain rpa49, hits give low values 0.915 | S. cerevisiae deletion strains, locus YNL322C, strain KRE1 (second series), hits give low values 0.907 | S. cerevisiae deletion strains, locus YNR049C, strain mso1, hits give low values 0.984 | S. cerevisiae deletion strains, locus YOL012C, strain htz1 1.54 | S. cerevisiae deletion strains, locus YOR001W, strain rrp6, hits give low values 0.893 | S. cerevisiae deletion strains, locus YOR061W, strain CKA2, hits give low values 0.965 | S. cerevisiae deletion strains, locus YOR069W, strain VPS5, hits give low values 0.968 | S. cerevisiae deletion strains, locus YOR080W, strain dia2, hits give low values 0.98 | S. cerevisiae deletion strains, locus YOR231W, strain MKK1, hits give low values 0.883 | S. cerevisiae deletion strains, locus YOR270C, strain vph1, hits give low values 1.01 | S. cerevisiae deletion strains, locus YPL256C, strain CLN2, hits give low values 0.878 | S. cerevisiae deletion strains, locus YPR141C, strain kar3, hits give low values 0.967
active: S. cerevisiae deletion strains, locus YJR075W, strain HOC1, hits give low values 0.705 | S. cerevisiae deletion strains, locus YKL009W, strain mrt4, hits give low values 0.685 | S. cerevisiae deletion strains, locus YKL085W, strain MDH1 (second series), hits give low values 0.853 | S. cerevisiae deletion strains, locus YKL085W, strain MDH1, hits give low values 0.853 | S. cerevisiae deletion strains, locus YKL160W, strain elf1, hits give low values 0.829 | S. cerevisiae deletion strains, locus YKL190W, strain CNB1, hits give low values 0.843 | S. cerevisiae deletion strains, locus YKR001C, strain vps1, hits give low values 0.359 | S. cerevisiae deletion strains, locus YLL001W, strain dnm1, hits give low values 0.838 | S. cerevisiae deletion strains, locus YLL026W, hits give low values 0.902 | S. cerevisiae deletion strains, locus YLR027C, strain aat2, hits give low values 0.816 | S. cerevisiae deletion strains, locus YLR039C, strain RIC1, hits give low values 0.351 | S. cerevisiae deletion strains, locus YLR058C, strain SHM2, hits give low values 0.879 | S. cerevisiae deletion strains, locus YLR113W, strain HOG1, hits give low values 0.816 | S. cerevisiae deletion strains, locus YLR221C, strain rsa3, hits give low values 0.808 | S. cerevisiae deletion strains, locus YLR258W, strain gsy2, hits give low values 0.892 | S. cerevisiae deletion strains, locus YLR262C, strain YPT6 (second series), hits give low values 0.505 | S. cerevisiae deletion strains, locus YLR262C, strain YPT6, hits give low values 0.293 | S. cerevisiae deletion strains, locus YLR268W, strain sec22, hits give low values 0.818 | S. cerevisiae deletion strains, locus YLR320W, strain mms22, hits give low values 0.722 | S. cerevisiae deletion strains, locus YLR330W, strain CHS5, hits give low values 0.748 | S. cerevisiae deletion strains, locus YLR342W, strain FKS1 (second series), hits give low values 0.398 | S. cerevisiae deletion strains, locus YLR342W, strain FKS1, hits give low values 0.781 | S. cerevisiae deletion strains, locus YLR357W, strain rsc2, hits give low values 0.852 | S. cerevisiae deletion strains, locus YLR418C, strain cdc73, hits give low values 0.381 | S. cerevisiae deletion strains, locus YML032C, strain rad52, hits give low values 0.696 | S. cerevisiae deletion strains, locus YML120C, strain ndi1, hits give low values 0.896 | S. cerevisiae deletion strains, locus YMR058W, strain fet3, hits give low values 0.872 | S. cerevisiae deletion strains, locus YMR078C, strain ctf18, hits give low values 0.867 | S. cerevisiae deletion strains, locus YMR205C, strain PFK2, hits give low values 0.697 | S. cerevisiae deletion strains, locus YMR223W, strain ubp8, hits give low values 0.728 | S. cerevisiae deletion strains, locus YMR263W, strain SAP30, hits give low values 0.785 | S. cerevisiae deletion strains, locus YMR307W, strain GAS1, hits give low values 0.237 | S. cerevisiae deletion strains, locus YNL067W, strain RPL9B, hits give low values 0.791 | S. cerevisiae deletion strains, locus YNL071W, strain lat1, hits give low values 0.468 | S. cerevisiae deletion strains, locus YNL128W, strain TEP1, hits give low values 0.78 | S. cerevisiae deletion strains, locus YNL153C, strain GIM3, hits give low values 0.838 | S. cerevisiae deletion strains, locus YNL233W, strain BNI4, hits give low values 0.584 | S. cerevisiae deletion strains, locus YNL250W, strain rad50, hits give low values 0.85 | S. cerevisiae deletion strains, locus YNL271C, strain bni1, hits give low values 0.8 | S. cerevisiae deletion strains, locus YNL298W, strain CLA4, hits give low values 0.548 | S. cerevisiae deletion strains, locus YNL307C, strain MCK1, hits give low values 0.266 | S. cerevisiae deletion strains, locus YNL322C, strain KRE1, hits give low values 0.87 | S. cerevisiae deletion strains, locus YNR052C, strain pop2, hits give low values 0.738 | S. cerevisiae deletion strains, locus YOL006C, strain TOP1, hits give low values 0.477 | S. cerevisiae deletion strains, locus YOL147C, strain pex11, hits give low values 0.695 | S. cerevisiae deletion strains, locus YOR070C, strain gyp1, hits give low values 0.873 | S. cerevisiae deletion strains, locus YOR083W, strain WHI5, hits give low values 0.825 | S. cerevisiae deletion strains, locus YOR106W, strain vam3, hits give low values 0.738 | S. cerevisiae deletion strains, locus YOR136W, strain idh2, hits give low values 0.853 | S. cerevisiae deletion strains, locus YOR144C, strain elg1, hits give low values 0.898 | S. cerevisiae deletion strains, locus YOR184W, strain ser1, hits give low values 0.458 | S. cerevisiae deletion strains, locus YOR265W, strain rbl2, hits give low values 0.912 | S. cerevisiae deletion strains, locus YOR290C, strain snf2, hits give low values 0.761 | S. cerevisiae deletion strains, locus YOR316C, strain cot1, hits give low values 0.85 | S. cerevisiae deletion strains, locus YPL051W, strain arl3, hits give low values 0.83 | S. cerevisiae deletion strains, locus YPL055C, strain LGE1, hits give low values 0.53 | S. cerevisiae deletion strains, locus YPL078C, strain atp4, hits give low values 0.791 | S. cerevisiae deletion strains, locus YPL106C, strain sse1, hits give low values 0.837 | S. cerevisiae deletion strains, locus YPL240C, strain hsp82, hits give low values 0.892 | S. cerevisiae deletion strains, locus YPL241C, strain CIN2, hits give low values 0.893 | S. cerevisiae deletion strains, locus YPR119W, strain clb2, hits give low values 0.917 | S. cerevisiae deletion strains, locus YPR163C, strain tif3, hits give low values 0.657 | S. cerevisiae deletion strains, locus YPR167C, strain met16, hits give low values 0.85 | S. cerevisiae deletion strains, strain wtn01, hits give low values 0.731 | S. cerevisiae strains, strain wild type, hits give low values 0.785
